Data from PubChem BioAssay (Tox21).
Results filed as inconclusive are left out. The source made the active and inactive calls. Unless noted, the call rests on the fitted dose curve; in most records, active means well fitted curve in the direction sought with a large enough effect in the repeat runs; inconclusive means weak or mixed curves; inactive means no such curve, though single readings can be large; an effect the other way counts as inactive or inconclusive.

What was measured:
[1] = target: Luciferin 4-monooxygenase (Photinus pyralis) (UniProt P08659); experiment: qHTS assay to identify small molecule inhibitors of firefly luciferase (AID 1224835); further: nearly all actives have a fitted effect of over 25% in size; further: potency means the concentration at half of the fitted maximal effect
Method in brief: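 Inhibition of purified Photinus luciferase is measured by luminescence. Substrate levels (D-luciferin, ATP) sit at their KM values. Each compound is tested in a concentration series.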

[2] = qHTS assay to identify small molecule antagonists of the constitutive androstane receptor (CAR) signaling pathway - cell viability counter screen (AID 1224837); further: nearly all actives have a fitted effect of over 45% in size
Method in brief: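 Read-out: CellTiter-Fluor fluorescence after 23 hr at 37 C/5% CO2. Cells: HepG2 double-stable for hCAR and CYP2B6-2.2kb. Compounds tested at 15 concentrations in the presence of CITCO, final concentration 50 nM.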

[3] = target: Nuclear receptor subfamily 1 group I member 3 (Homo sapiens) (UniProt Q14994); experiment: qHTS assay to identify small molecule antagonists of the constitutive androstane receptor (CAR) signaling pathway (AID 1224838);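 further: HepG2 cells stably expressing hCAR with CYP2B6 luciferase reporter stimulated by CITCO; nearly all actives have a fitted effect of over 40% in size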
Method in brief: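 Read-out: ONE-Glo luciferase luminescence after 30 min at room temperature. HepG2-CYP2B6-hCAR double-stable cells, compounds in 15-point titration plus 50 nM CITCO final, 24 h at 37 C/5% CO2.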

[4] = target: Nuclear receptor subfamily 1 group I member 3 (Homo sapiens) (UniProt Q14994); experiment: qHTS assay to identify small molecule agonists of the constitutive androstane receptor (CAR) signaling pathway (AID 1224839);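 further: HepG2 cells stably carrying human CAR and a CYP2B6 luciferase reporter; nearly all actives have a fitted effect of over 15% in size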
Method in brief: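 Stable hCAR/CYP2B6-2.2kb HepG2 line in DMEM with 10% FBS; compounds (15 concentrations) and 0.75 uM PK11195 final, 24 h at 37 C/5% CO2, then ONE-Glo luminescence after 30 min.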

[5] = qHTS assay to identify small molecule antagonists of the estrogen related receptor signaling pathway with the pleiotropic PPARgamma coactivator (PGC) from Tox21 10K library - cell viability counter screen (AID 1224840; active means well fitted cell-killing curve with a large enough effect in the repeat runs, not every such curve was filed as active; further: nearly all actives have a fitted effect of over 40% in size)
Method in brief: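 Fluorescence read-out of CellTiter-Fluor viability reagent, added after cells had been exposed to compound in DMSO for 17.5 h at 37 C; 30 min development at 37 C/5% CO2. Cells: PGC/ERR line, 2,000/well.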

[6] = target: Thyrotropin receptor (Homo sapiens) (UniProt P16473); experiment: qHTS assay to identify small molecule agonists of the thyroid stimulating hormone receptor (TSHR) signaling pathway (AID 1224843; calls by dose curve; further: nearly all actives have a fitted effect of over 45% in size)
Method in brief: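 Agonist activity read as cAMP rise via d2/cryptate HTRF competition, 1 h room-temperature detection, in HEK293 cells expressing TSHR. Fifteen-point titrations, each run in triplicate, with a 30 min room-temperature incubation beforehand.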

[7] = qHTS assay to identify small molecule agonists of the hypoxia (HIF-1) signaling pathway - cell viability counter screen (AID 1224844; calls by dose curve; further: nearly all actives have a fitted effect of over 50% in size)
Method in brief: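 CellTiter-Glo luminescence read-out, 30 min RT, taken in the same wells as the beta-lactamase HRE reporter assay; HRE-bla ME-180 cells, 0.5% dialyzed FBS, 17 hr compound treatment at 37C, 5% CO2.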

[8] = qHTS assay to identify small molecule agonists of H2AX (AID 1224845; active means well fitted activation curve with a large enough effect in the signal ratio in the repeat runs, not every such curve was filed as active; the % refers to the signal ratio)
Method in brief: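 Phospho-H2AX Ser139 measured by HTRF (ex 320 nm; em 665 and 620 nm) after 24 hr antibody incubation. Compounds, 15 concentrations, 0.76% DMSO, were applied to CHO-K1 cells for 3hr at 37C before lysis.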

[9] = qHTS assay to identify small molecule agonists of the hypoxia (HIF-1) signaling pathway (AID 1224846; active means well fitted activation curve with a large enough effect in the signal ratio in the repeat runs, not every such curve was filed as active; the % refers to the signal ratio)
Method in brief: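 Beta-lactamase FRET read-out (CCF4-AM substrate) from ME-180 cells carrying an HRE-driven bla reporter, after 17 hrs compound exposure at 37C/5% CO2. Cells were seeded at 2,000 per well in 0.5% dialyzed FBS medium and preincubated 5 hrs.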

[10] = qHTS assay to identify small molecule agonists of H2AX - cell viability counter screen (AID 1224847; calls by dose curve; further: top concentration of the series differs between compounds; nearly all actives have a fitted effect of over 30% in size)
Method in brief: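 Viability of CHO-K1 (wild type) cells after 3 hr compound exposure was measured by CellTiter-Glo luminescence.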

[11] = qHTS RealTime-Glo MT Cell Viability Assay in HepG2 cells - 24 hour (AID 1224867); further: nearly all actives have a fitted effect of over 50% in size
Method in brief: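 Tox21 10K library screened in qHTS format on HepG2 cells carrying RealTime-Glo reagents. Compounds were added after a 5 h preincubation, and the luminescent signal from continuous culture was measured repeatedly during 40 h treatment.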

[12] = qHTS RealTime-Glo MT Cell Viability Assay in HEK293 cells - 32 hour (AID 1224868); further: top concentration of the series differs between compounds; nearly all actives have a fitted effect of over 50% in size
Method in brief: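 Luminescence generated by NanoLuc from substrate produced by living HEK293 cells served as the viability signal. Each value reflects the reading at its stated time point during continuous 40 h compound exposure at 37 C.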

[13] = A CellTox Green Cytotoxicity Assay to monitor cytotoxicity in HEK293 cells - 0 hour (AID 1224869); further: nearly all actives have a fitted effect of over 50% in size
Method in brief: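 Read-out: fluorescence of a cell-impermeant cyanine dye staining DNA of dead cells, proportional to cytotoxicity. HEK293, 600 cells/well with reagent, compound (23 nL DMSO) added after 5 h; reads at 0, 8, 16, 24, 32, 40 h.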

[14] = qHTS assay to identify small molecule agonists of the constitutive androstane receptor (CAR) signaling pathway - cell viability counter screen (AID 1224836); further: nearly all actives have a fitted effect of over 45% in size
Method in brief: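 Fluorescence from CellTiter-Fluor indicates live cells after 23 h exposure. The human hepatoma line expresses hCAR and a CYP2B6-2.2kb reporter. Incubation medium contains 0.75 uM PK11195 (final).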

[15] = qHTS assay to identify small molecule antagonists of the estrogen related receptor signaling pathway with the pleiotropic PPARgamma coactivator (PGC) from Tox21 10K library (AID 1224841; call rule not given here; further: potency means the concentration at half of the fitted maximal effect)
Method in brief: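 Luminescence read-out (One-Glo luciferase reagent, 30 min at room temperature) from PGC/ERR cells exposed to DMSO-dissolved test compounds for 18 h at 37 C; cells, 2,000 per well, had been preincubated 6 h before compound transfer.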

[16] = qHTS assay to identify small molecule agonists of the estrogen related receptor signaling pathway with the pleiotropic PPARgamma coactivator (PGC) from Tox21 10K library (AID 1224842); further: nearly all actives have a fitted effect of over 15% in size
Method in brief: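 Luminescence from One-Glo (30 min, room temperature) measured after PGC/ERR cells had 18 h at 37 C with pinned compound (23 nL in DMSO). Cells had been seeded at 2,000 per well and pre-incubated 6 h.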

[17] = qHTS assay to identify small molecule antagonists of the estrogen related receptor (ERR) signaling pathway from Tox21 library (AID 1224848); further: nearly all actives have a fitted effect of over 50% in size; further: potency means the concentration at half of the fitted maximal effect
Method in brief: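 Luciferase luminescence (ONE-Glo, 30 min room temperature) was the read-out. Cells of the NTP-supplied ERR line, 2,000 per well, were given 6 h at 37 C before compound addition in DMSO and 18 h exposure at 37 C.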

[18] = qHTS assay to identify small molecule agonists of the estrogen related receptor (ERR) signaling pathway from Tox21 library (AID 1224849; calls by dose curve; further: nearly all actives have a fitted effect of over 15% in size); settings: ERR reporter cell line, ONE-Glo luciferase, 18 h; at 92.4 µM (top of the series) unless noted
Method in brief: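 Luminescence readout (ONE-Glo, 30 min RT) after 18 h compound exposure at 37 C of NTP-supplied ERR reporter cells; cells were plated 6 h before compound addition by pin tool.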
On the % scale 0 is the no-effect control and ±100 the full control effect.

Sequence of Thyrotropin receptor (Homo sapiens) (P16473 whole entry, looked up): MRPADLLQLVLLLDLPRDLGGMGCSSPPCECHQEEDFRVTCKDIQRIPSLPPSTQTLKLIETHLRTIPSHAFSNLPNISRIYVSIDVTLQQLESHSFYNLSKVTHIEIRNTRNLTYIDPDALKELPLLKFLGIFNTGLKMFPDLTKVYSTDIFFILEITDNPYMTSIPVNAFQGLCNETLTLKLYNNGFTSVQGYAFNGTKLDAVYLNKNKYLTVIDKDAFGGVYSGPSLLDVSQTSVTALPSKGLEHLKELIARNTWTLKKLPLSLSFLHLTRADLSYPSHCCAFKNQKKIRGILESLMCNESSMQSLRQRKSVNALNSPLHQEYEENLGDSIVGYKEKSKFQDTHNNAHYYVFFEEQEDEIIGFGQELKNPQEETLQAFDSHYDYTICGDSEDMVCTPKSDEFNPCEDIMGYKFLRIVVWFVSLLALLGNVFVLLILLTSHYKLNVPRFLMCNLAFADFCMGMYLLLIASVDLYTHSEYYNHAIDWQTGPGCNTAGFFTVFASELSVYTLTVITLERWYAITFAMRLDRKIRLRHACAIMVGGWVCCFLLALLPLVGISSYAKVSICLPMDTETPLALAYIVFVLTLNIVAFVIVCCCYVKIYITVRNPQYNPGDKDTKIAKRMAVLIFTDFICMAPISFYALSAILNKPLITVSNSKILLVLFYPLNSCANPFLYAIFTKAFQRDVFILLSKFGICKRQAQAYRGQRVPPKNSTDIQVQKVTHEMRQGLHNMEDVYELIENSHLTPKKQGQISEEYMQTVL
Sequence of Nuclear receptor subfamily 1 group I member 3 (Homo sapiens) (Q14994 whole entry, looked up): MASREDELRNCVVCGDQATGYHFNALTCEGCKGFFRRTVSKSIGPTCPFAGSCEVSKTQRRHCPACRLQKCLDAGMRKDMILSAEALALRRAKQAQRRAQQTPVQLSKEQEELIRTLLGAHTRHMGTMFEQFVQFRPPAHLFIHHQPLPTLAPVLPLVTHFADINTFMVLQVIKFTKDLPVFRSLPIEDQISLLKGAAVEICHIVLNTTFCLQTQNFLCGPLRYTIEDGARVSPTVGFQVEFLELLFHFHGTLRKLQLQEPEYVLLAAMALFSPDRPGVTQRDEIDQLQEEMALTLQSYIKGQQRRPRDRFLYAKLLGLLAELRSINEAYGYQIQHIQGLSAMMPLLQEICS
Sequence of Luciferin 4-monooxygenase (Photinus pyralis) (P08659 whole entry, looked up): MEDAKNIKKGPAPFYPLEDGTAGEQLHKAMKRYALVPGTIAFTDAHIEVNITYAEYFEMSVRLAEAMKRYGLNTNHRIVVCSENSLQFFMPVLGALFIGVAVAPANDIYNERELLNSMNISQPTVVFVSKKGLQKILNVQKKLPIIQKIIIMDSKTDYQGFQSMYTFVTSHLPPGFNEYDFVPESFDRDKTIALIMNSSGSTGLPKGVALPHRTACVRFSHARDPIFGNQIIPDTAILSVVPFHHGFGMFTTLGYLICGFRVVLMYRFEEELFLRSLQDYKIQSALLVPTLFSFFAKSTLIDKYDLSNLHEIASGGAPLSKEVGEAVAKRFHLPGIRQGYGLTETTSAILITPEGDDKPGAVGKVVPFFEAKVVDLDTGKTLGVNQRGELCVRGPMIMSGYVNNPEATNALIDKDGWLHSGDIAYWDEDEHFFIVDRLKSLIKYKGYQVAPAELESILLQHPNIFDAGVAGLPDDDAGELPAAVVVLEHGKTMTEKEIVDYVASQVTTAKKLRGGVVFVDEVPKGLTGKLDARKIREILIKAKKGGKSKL

O=C(O)CCSSCCC(=O)O
inactive: Potency [1] | Potency [2] | outcome [3] | Potency [4] | outcome [5] | Potency [6] | outcome [7] | outcome [8] | outcome [9] | Potency [10] | outcome [11] | Potency [12] | outcome [13]

CN(C)C(=O)CNC(=O)Cc1ccccc1
inactive: Potency [1] | Potency [14] | outcome [3] | Potency [4] | outcome [5] | Potency [6] | outcome [7] | outcome [8] | outcome [9] | Potency [10] | outcome [11] | Potency [12] | outcome [13]

N[C@@H](CCC(=O)Nc1ccc([N+](=O)[O-])cc1)C(=O)O
inactive: Potency [1] | outcome [3] | Potency [4] | outcome [5] | Potency [15] | outcome [16] | Potency [6] | outcome [7] | outcome [8] | outcome [9] | Potency [10] | Potency [17] | activity change, positive = activation [18] -15.8% | outcome [11] | Potency [12] | outcome [13]

Cc1ccccc1N=O
inactive: Potency [1] | Potency [14] | Potency [2] | Potency [15] | outcome [16] | Potency [6] | outcome [7] | outcome [8] | Potency [10] | Potency [17] | activity change, positive = activation [18] 6.56% | outcome [11] | Potency [12] | outcome [13]

CC(=C(CCOC(=O)C(C)C)SSC(CCOC(=O)C(C)C)=C(C)N(C=O)Cc1cnc(C)nc1N)N(C=O)Cc1cnc(C)nc1N
inactive: Potency [1] | Potency [14] | outcome [3] | Potency [4] | outcome [5] | Potency [15] | outcome [16] | Potency [6] | outcome [7] | outcome [8] | outcome [9] | Potency [10] | Potency [17] | activity change, positive = activation [18] 0.537% [at 42.5 µM] | outcome [11] | Potency [12] | outcome [13]

O=C1c2cccc3c2[C@H](CCC3)CN1[C@@H]1CN2CCC1CC2
active: activity change, positive = activation [18] 20.8% [at 42.5 µM]
inactive: Potency [1] | Potency [14] | Potency [2] | Potency [15] | Potency [6] | outcome [7] | outcome [8] | outcome [9] | Potency [10] | Potency [17] | outcome [11] | outcome [13]

O=S(=O)(O)c1cc(O)c2ccc(Nc3ccccc3)cc2c1
inactive: outcome [3] | Potency [4] | outcome [5] | outcome [7] | outcome [9] | Potency [10] | outcome [11] | Potency [12] | outcome [13]
active: Potency [1] 17.8 µM

Cc1cccc2nccnc12
inactive: Potency [1] | Potency [2] | outcome [5] | Potency [6] | outcome [7] | outcome [8] | outcome [9] | outcome [11] | Potency [12] | outcome [13]

CCc1ccc(C=O)cc1
inactive: Potency [1] | Potency [14] | outcome [3] | Potency [4] | outcome [5] | Potency [15] | outcome [16] | Potency [6] | outcome [7] | outcome [8] | outcome [9] | Potency [10] | Potency [17] | activity change, positive = activation [18] 5.25% | outcome [11] | Potency [12] | outcome [13]

CCOC(=O)c1ncn2c1CN(C)C(=O)c1cc(F)ccc1-2
inactive: Potency [1] | Potency [14] | Potency [4] | Potency [6] | outcome [7] | outcome [8] | Potency [10] | outcome [11] | Potency [12] | outcome [13]

O=C(O)Cc1cn(-c2ccccc2)nc1-c1ccc(Cl)cc1
inactive: Potency [1] | Potency [2] | outcome [3] | Potency [4] | outcome [5] | Potency [6] | outcome [7] | outcome [8] | outcome [9] | Potency [10] | outcome [11] | Potency [12] | outcome [13]

Nc1ccc2cc(S(=O)(=O)O)cc(O)c2c1
inactive: Potency [14] | Potency [2] | outcome [3] | Potency [4] | outcome [5] | Potency [15] | outcome [16] | outcome [7] | outcome [9] | Potency [10] | Potency [17] | activity change, positive = activation [18] 1.3% | outcome [11] | Potency [12] | outcome [13]

C[C@@H]1O[C@@H](O[C@@H]2[C@@H](O)[C@H](OCCc3ccc(O)c(O)c3)O[C@H](CO[C@@H]3O[C@H](CO)[C@@H](O)[C@H](O)[C@H]3O)[C@H]2OC(=O)/C=C/c2ccc(O)c(O)c2)[C@H](O)[C@H](O)[C@H]1O
inactive: Potency [14] | outcome [3] | Potency [4] | outcome [5] | outcome [7] | outcome [9] | Potency [10] | outcome [11] | outcome [13]

COc1cc(N)ccc1C
active: Potency [15] 1.52 µM | Potency [17] 27 µM
inactive: Potency [1] | Potency [2] | outcome [16] | Potency [6] | outcome [7] | outcome [8] | outcome [9] | Potency [10] | activity change, positive = activation [18] -31.2% | outcome [11] | Potency [12] | outcome [13]

C=C(C)C(=O)OCCN(CC)CC
inactive: Potency [1] | Potency [14] | outcome [3] | Potency [4] | outcome [5] | Potency [6] | outcome [7] | outcome [8] | outcome [9] | Potency [10] | outcome [11] | Potency [12] | outcome [13]
